# Measured values reported in PubChem BioAssay (EPA / NIEHS).
# Results filed as inconclusive are left out. Activity calls are given as the source filed them. The calls were made as follows, unless noted: active = hit-call score of the fitted dose curve at least 0.9, where 1 is the maximum; inactive = score below 0.9.
# Key:
# [1] = biological target: Oxysterols receptor LXR-alpha (Homo sapiens) (UniProt Q13133); assay: ATG_LXRa_TRANS: Attagene TRANS-FACTORIAL HepG2 Assay for human Liver X Receptor alpha (LXRa) (AID 2282980; active = hit-call score of the fitted dose curve at least 0.9, where 1 is the maximum); conditions: HepG2 Attagene TRANS reporter, LXRa transactivation
# In short: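 Read-out: reporter transcript levels by RT-PCR plus capillary electrophoresis, fluorescence intensity. Transiently transfected HepG2, exogenous NR-GAL4 chimera, GAL4-UAS reporters; 24 h compound exposure. Activity = increase over DMSO negative control.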
# [2] = biological target: Hepatocyte nuclear factor 4-alpha (Homo sapiens) (UniProt P41235); assay: ATG_HNF4a_TRANS: Attagene TRANS-FACTORIAL HepG2 Assay for human Hepatocyte Nuclear Factor 4 alpha (HNF4a) (AID 2282982; active = hit-call score of the fitted dose curve at least 0.9, where 1 is the maximum); conditions: HepG2 HNF4a transactivation reporter, mRNA readout
# In short: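 Transient MRTU transfection of HepG2, 24 h dosing. Readout: reporter mRNA via RT-PCR + capillary electrophoresis, fluorescence; activity fit upward relative to DMSO control.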
# [3] = ATG_M_06_TRANS: Attagene TRANS-FACTORIAL HepG2 Assay for M06 Transcription Factor (Internal Marker) (AID 2282983; active = hit-call score of the fitted dose curve at least 0.9, where 1 is the maximum); conditions: HepG2 Attagene TRANS M06 internal marker reporter
# In short: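 Read-out: fluorescent reporter cDNA fragments resolved by capillary electrophoresis after RT-PCR and HpaI cut. Source cells were HepG2 carrying transfected multi-reporter GAL4 constructs, dosed 24 h. Increase over DMSO control analysed.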
# [4] = ATG_M_32_TRANS: Attagene TRANS-FACTORIAL HepG2 Assay for M32 Transcription Factor (Internal Marker) (AID 2282984; active = hit-call score of the fitted dose curve at least 0.9, where 1 is the maximum;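 also: transcript level of a background control reporter unit measured by RT-PCR and capillary electrophoresis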); conditions: HepG2 Attagene TRANS M32 internal marker reporter
# In short: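 Read-out: fluorescent reporter cDNA fragments resolved by capillary electrophoresis after RT-PCR of total RNA. Transfected HepG2 cells were exposed to chemical for 24 h. Activity scored in the positive direction relative to DMSO.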
# [5] = biological target: Transcriptional activator Myb (Homo sapiens) (UniProt P10242); assay: ATG_Myb_CIS: Attagene CIS-FACTORIAL HepG2 Assay for human Myeloblastosis (Myb) Proto-Oncogene Transcription Factor (AID 2282986); conditions: HepG2 Attagene CIS-FACTORIAL Myb reporter transcription; actives raise or lower the signal
# In short: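 Reporter mRNA is quantified by RT-PCR and capillary electrophoresis 24 h after dosing HepG2 cells transfected with cis-regulated reporter units, which track endogenous transcription factor activity. Gain and loss of signal are fitted versus DMSO baseline.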
# [6] = biological target: Nuclear respiratory factor 1 (Homo sapiens) (UniProt Q16656); assay: ATG_NRF1_CIS: Attagene CIS-FACTORIAL HepG2 Assay for human Nuclear Respiratory Factor 1 (NRF1) Orphan Gene (AID 2282987); conditions: HepG2 NRF1 cis-element reporter, Attagene multiplex; actives raise or lower the signal
# In short: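 Endogenous NRF1-driven reporter transcription in transfected HepG2 cells after 24 h treatment. Readout: RT-PCR products, 6-FAM labelled and resolved by capillary electrophoresis; changes fitted both directions relative to DMSO.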
# [7] = ATG_NFI_CIS: Attagene CIS-FACTORIAL HepG2 Assay for human Nuclear Factor I (NFI) (AID 2282989); conditions: HepG2 cis-regulatory reporter, NFI response element transcription; actives raise or lower the signal
# In short: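 HepG2, transient MRTU, 24 h exposure; RNA→cDNA→PCR→FAM label→HpaI→CE fluorescence. Bidirectional fit, DMSO = baseline.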
# [8] = biological target: Myc proto-oncogene protein (Homo sapiens) (UniProt P01106); assay: ATG_Myc_CIS: Attagene CIS-FACTORIAL HepG2 Assay for human Myelocytomatosis (Myc) Proto-Oncogene Transcription Factor (AID 2282990); conditions: HepG2, Attagene cis-reporter transcription factor activity; actives raise or lower the signal
# In short: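 Transiently transfected HepG2 cells bearing cis-promoter reporter units for endogenous transcription factors; 24 h exposure. Reporter mRNA measured by RT-PCR, 6-FAM primer extension, HpaI cut and capillary electrophoresis; bidirectional fit relative to DMSO.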
# [9] = ATG_NF_kB_CIS: Attagene CIS-FACTORIAL HepG2 Assay for human Nuclear Factor Kappa B (NF-kB) (AID 2282991); conditions: HepG2 Attagene cis-factorial NF-kB reporter mRNA; actives raise or lower the signal
# In short: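 Readout is reporter transcript level, gain or loss versus DMSO, measured 24 h post-dose via RT-PCR, fluorescent labelling and capillary electrophoresis. Human HepG2 liver cells carried transiently transfected CIS reporter constructs reflecting endogenous factors.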
# [10] = ATG_Oct_MLP_CIS: Attagene CIS-FACTORIAL HepG2 Assay for human Octamer-Binding Transcription Factor (Oct) (AID 2282993); conditions: HepG2 Attagene cis-factorial Oct reporter, mRNA; actives raise or lower the signal
# In short: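 Multiplexed cis-reporter assay in human liver HepG2 cells, 24 h incubation. Reporter RNA amplified and labelled, then resolved by capillary electrophoresis; DMSO serves as negative control and baseline.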
# [11] = biological target: Cellular tumor antigen p53 (Homo sapiens) (UniProt P04637); assay: ATG_p53_CIS: Attagene CIS-FACTORIAL HepG2 Assay for human p53 Transcription Factor (AID 2282994); conditions: HepG2 p53 cis-element reporter, Attagene mRNA; actives raise or lower the signal
# In short: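 Steps: transfect HepG2 with multiplexed cis reporter constructs; dose chemicals 24 h; extract RNA, reverse-transcribe, PCR-amplify reporter sequences; FAM-label, HpaI-digest, resolve fragments by CE. Activity fitted both directions relative to DMSO.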
# [12] = BSK_3C_TissueFactor: BioMAP Diversity Plus: 3C Assay for Tissue Factor Biomarker Activity (AID 2282997); conditions: BioMAP 3C HUVEC, tissue factor biomarker readout; actives raise or lower the signal
# In short: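 HUVEC, 3C system, 24 h post-dose; Tissue Factor by ELISA; bidirectional fit vs DMSO baseline.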
# [13] = BSK_3C_uPAR: BioMAP Diversity Plus: 3C Assay for Urokinase-type plasminogen activator receptor (uPAR) Biomarker Activity (AID 2282998); conditions: BioMAP 3C HUVEC, uPAR biomarker ELISA; actives raise or lower the signal
# In short: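 Dose primary human umbilical vein endothelial cells, incubate 24 h, measure cell-surface uPAR by ELISA, then fit the signal in both directions against the DMSO negative control.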
# [14] = BSK_3C_VCAM1: BioMAP Diversity Plus: 3C Assay for Vascular cell adhesion molecule 1 (VCAM1) Biomarker Activity (AID 2282999); conditions: BioMAP 3C HUVEC, VCAM1 ELISA, cytokine-stimulated; actives raise or lower the signal
# In short: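 HUVEC primary cells, 24 h compound exposure; VCAM-1 by ELISA; gain/loss of signal fitted bidirectionally vs DMSO baseline.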
# [15] = biological target: human Peroxisome Proliferator-activated Receptor alpha (PPARa), PPARA (gene 5465) (UniProt Q07869); assay: ATG_PPARa_TRANS: Attagene TRANS-FACTORIAL HepG2 Assay for human Peroxisome Proliferator-activated Receptor alpha (PPARa) (AID 2283001; active = hit-call score of the fitted dose curve at least 0.9, where 1 is the maximum)
# In short: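 Transient HepG2 transfection, GAL4-UAS reporters, NR-Gal4 chimeras; 24 h compound exposure. Readout: reporter transcripts by RT-PCR, 6-FAM primer extension, HpaI digest, capillary electrophoresis. Positive direction vs DMSO baseline.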
# [16] = biological target: human Peroxisome Proliferator-activated Receptor delta (PPARd), PPARD (gene 5467) (UniProt Q03181); assay: ATG_PPARd_TRANS: Attagene TRANS-FACTORIAL HepG2 Assay for human Peroxisome Proliferator-activated Receptor delta (PPARd) (AID 2283002; active = hit-call score of the fitted dose curve at least 0.9, where 1 is the maximum)
# In short: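 HepG2 cells transiently transfected with GAL4-UAS multiplexed reporter units driven by exogenous chimeric NR-GAL4 proteins; 24 h compound exposure. Reporter mRNA measured by RT-PCR, 6-FAM primer extension, HpaI digestion and capillary electrophoresis; gain of signal fitted relative to DMSO.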
# [17] = biological target: Nuclear receptor subfamily 4 group A member 2 (Homo sapiens) (UniProt P43354); assay: ATG_NURR1_TRANS: Attagene TRANS-FACTORIAL HepG2 Assay for human Nuclear Receptor Related Protein 1 (NURR1) (AID 2282985; active = hit-call score of the fitted dose curve at least 0.9, where 1 is the maximum); conditions: HepG2 Attagene TRANS reporter, mRNA readout
# In short: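 Read-out: reporter mRNA induction by RT-PCR plus capillary electrophoresis with fluorescence detection, after 24 h dosing of transfected HepG2 cells. Exogenous NR-Gal4 chimera activity drives GAL4-UAS reporter; activity fitted upward versus DMSO.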
# [18] = ATG_NRF2_ARE_CIS: Attagene CIS-FACTORIAL HepG2 Assay for human Nuclear Factor Erythroid 2 Related Factor 2 (NFR2) response to Antioxidant Response Elements (ARE) (AID 2282992); conditions: HepG2 Attagene ARE/NRF2 reporter, transcription factor activity; actives raise or lower the signal;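 as to AC50: reporter mRNA level measured by RT-PCR and capillary electrophoresis fluorescence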
# In short: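 Endogenous transcription factor activity in human liver HepG2 cells is tracked via a cis-element-driven reporter within a multiplexed set. mRNA induction is read by RT-PCR and capillary electrophoresis after 24 h, with DMSO as baseline.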
# [19] = BSK_4H_Eotaxin3: BioMAP Diversity Plus: 4H Assay for Eotaxin 3 Biomarker Activity (AID 2283000); conditions: primary human endothelial cells (HUVEC); actives raise or lower the signal;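 as to outcome: CCL26 protein level quantified by ELISA in parallel with SRB cytotoxicity check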
# In short: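 Readout is Eotaxin-3 (CCL26) level by ELISA in primary human umbilical vein endothelial cells harvested 24 h after chemical exposure; activity fitted in both directions against DMSO control.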
# [20] = biological target: Oxysterols receptor LXR-beta (Homo sapiens) (UniProt P55055); assay: ATG_LXRb_TRANS: Attagene TRANS-FACTORIAL HepG2 Assay for human Liver X Receptor beta (LXRb) (AID 2282981; active = hit-call score of the fitted dose curve at least 0.9, where 1 is the maximum); conditions: HepG2 Attagene TRANS GAL4-LXRb reporter, mRNA
# In short: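 Readout: fluorescent reporter mRNA fragments resolved by capillary electrophoresis after RT-PCR. System: transiently transfected human HepG2, exogenous LXRb-Gal4 chimera driving GAL4-UAS reporter, 24 h dosing. Activity fitted upward against DMSO baseline.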
# Sequence of Nuclear respiratory factor 1 (Homo sapiens) (Q16656 whole entry, looked up): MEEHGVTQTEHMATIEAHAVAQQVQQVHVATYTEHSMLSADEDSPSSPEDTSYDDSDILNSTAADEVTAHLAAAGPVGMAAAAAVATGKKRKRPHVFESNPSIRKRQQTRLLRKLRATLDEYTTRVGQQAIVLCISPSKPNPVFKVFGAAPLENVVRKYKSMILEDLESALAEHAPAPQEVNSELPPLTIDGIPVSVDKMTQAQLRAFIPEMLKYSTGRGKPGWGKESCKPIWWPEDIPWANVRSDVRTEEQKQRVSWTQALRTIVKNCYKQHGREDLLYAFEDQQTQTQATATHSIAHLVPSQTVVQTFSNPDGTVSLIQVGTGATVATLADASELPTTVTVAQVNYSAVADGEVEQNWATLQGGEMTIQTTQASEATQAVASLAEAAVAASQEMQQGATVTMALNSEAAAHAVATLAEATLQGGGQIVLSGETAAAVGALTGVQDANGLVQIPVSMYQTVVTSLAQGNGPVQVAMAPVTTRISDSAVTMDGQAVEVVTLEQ
# Sequence of Hepatocyte nuclear factor 4-alpha (Homo sapiens) (P41235 whole entry, looked up): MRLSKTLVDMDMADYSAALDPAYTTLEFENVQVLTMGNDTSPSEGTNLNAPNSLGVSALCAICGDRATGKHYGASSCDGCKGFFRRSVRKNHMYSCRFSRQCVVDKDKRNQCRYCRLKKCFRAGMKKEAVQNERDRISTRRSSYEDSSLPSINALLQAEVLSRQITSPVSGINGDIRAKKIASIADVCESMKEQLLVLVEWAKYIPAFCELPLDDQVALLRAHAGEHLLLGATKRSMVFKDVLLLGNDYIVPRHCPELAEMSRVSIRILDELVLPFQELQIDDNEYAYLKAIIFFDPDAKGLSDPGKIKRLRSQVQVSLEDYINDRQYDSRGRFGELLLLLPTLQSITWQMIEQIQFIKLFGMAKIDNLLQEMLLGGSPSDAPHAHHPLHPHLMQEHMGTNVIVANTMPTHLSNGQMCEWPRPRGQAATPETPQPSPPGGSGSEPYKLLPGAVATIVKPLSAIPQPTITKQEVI
# Sequence of Transcriptional activator Myb (Homo sapiens) (P10242 whole entry, looked up): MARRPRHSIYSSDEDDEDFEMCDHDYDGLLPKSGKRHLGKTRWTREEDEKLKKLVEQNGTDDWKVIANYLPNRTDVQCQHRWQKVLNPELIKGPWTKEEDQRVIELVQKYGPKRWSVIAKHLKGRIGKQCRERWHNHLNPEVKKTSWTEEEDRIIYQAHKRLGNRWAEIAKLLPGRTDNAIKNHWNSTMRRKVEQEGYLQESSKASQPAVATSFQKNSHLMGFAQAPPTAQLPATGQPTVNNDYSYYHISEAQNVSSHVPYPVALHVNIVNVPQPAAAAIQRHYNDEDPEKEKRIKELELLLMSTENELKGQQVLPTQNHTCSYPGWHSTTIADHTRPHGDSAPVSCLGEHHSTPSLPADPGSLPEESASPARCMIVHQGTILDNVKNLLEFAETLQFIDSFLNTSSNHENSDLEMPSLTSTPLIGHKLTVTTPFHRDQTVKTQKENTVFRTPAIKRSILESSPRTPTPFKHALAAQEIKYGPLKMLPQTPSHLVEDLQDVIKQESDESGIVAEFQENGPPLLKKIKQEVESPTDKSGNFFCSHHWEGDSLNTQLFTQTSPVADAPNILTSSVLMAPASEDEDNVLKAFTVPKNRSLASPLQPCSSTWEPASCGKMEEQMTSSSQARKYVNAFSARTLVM
# Sequence of Nuclear receptor subfamily 4 group A member 2 (Homo sapiens) (P43354 whole entry, looked up, the tested form may be a part): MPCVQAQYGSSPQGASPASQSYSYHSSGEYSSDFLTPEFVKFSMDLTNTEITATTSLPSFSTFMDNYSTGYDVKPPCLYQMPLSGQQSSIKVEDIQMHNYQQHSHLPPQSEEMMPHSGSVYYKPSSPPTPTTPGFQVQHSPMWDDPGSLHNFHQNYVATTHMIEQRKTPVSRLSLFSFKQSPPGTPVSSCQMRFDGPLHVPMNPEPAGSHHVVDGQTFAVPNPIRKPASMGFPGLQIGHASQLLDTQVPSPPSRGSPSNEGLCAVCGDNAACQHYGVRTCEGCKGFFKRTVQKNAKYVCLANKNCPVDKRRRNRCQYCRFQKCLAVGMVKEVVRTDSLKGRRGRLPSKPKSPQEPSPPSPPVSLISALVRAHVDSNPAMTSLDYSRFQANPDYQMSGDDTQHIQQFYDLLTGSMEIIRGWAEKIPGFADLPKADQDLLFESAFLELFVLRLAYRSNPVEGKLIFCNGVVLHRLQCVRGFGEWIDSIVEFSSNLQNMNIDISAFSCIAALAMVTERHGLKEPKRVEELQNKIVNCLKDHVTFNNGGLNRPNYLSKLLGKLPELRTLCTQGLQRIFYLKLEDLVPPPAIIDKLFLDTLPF
# Sequence of Oxysterols receptor LXR-alpha (Homo sapiens) (Q13133 whole entry, looked up, the tested form may be a part): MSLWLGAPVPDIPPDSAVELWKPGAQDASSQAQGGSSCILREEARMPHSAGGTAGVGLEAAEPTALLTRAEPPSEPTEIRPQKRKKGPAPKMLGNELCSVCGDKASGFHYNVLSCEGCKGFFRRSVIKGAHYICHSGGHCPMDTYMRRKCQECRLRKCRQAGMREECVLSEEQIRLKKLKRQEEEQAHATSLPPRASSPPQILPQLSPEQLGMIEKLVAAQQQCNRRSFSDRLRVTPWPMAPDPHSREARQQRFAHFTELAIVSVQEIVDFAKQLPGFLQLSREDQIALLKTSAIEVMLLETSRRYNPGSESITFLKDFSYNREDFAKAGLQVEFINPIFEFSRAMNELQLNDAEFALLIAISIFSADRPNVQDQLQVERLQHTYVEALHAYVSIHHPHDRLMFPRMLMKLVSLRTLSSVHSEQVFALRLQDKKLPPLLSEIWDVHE
# Sequence of Myc proto-oncogene protein (Homo sapiens) (P01106 whole entry, looked up): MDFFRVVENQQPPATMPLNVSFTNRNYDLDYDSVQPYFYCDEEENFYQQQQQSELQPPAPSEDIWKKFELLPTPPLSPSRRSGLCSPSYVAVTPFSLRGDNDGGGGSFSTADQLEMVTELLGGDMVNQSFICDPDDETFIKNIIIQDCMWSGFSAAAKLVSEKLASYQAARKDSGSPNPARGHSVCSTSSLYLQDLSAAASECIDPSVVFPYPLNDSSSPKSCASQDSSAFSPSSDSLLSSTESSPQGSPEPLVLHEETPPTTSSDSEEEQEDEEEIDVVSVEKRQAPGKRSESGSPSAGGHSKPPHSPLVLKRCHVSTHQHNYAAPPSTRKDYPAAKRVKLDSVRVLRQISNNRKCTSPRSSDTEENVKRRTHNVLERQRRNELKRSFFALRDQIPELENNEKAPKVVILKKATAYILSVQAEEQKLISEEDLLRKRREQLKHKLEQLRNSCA
# Sequence of human Peroxisome Proliferator-activated Receptor delta (PPARd), PPARD (gene 5467) (Q03181 whole entry, looked up, the tested form may be a part): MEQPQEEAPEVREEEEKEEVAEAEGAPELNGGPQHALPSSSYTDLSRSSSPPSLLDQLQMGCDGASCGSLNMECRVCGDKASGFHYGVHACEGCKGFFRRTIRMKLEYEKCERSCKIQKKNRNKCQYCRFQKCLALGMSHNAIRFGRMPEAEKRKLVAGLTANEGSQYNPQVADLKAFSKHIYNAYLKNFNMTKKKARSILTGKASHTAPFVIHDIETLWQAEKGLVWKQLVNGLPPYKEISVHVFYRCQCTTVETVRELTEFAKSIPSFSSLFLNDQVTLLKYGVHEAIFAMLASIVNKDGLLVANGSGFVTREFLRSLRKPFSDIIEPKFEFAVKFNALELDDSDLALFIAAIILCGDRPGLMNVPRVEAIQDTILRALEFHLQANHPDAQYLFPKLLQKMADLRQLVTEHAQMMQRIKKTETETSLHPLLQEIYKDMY
# Sequence of Cellular tumor antigen p53 (Homo sapiens) (P04637 whole entry, looked up, the tested form may be a part): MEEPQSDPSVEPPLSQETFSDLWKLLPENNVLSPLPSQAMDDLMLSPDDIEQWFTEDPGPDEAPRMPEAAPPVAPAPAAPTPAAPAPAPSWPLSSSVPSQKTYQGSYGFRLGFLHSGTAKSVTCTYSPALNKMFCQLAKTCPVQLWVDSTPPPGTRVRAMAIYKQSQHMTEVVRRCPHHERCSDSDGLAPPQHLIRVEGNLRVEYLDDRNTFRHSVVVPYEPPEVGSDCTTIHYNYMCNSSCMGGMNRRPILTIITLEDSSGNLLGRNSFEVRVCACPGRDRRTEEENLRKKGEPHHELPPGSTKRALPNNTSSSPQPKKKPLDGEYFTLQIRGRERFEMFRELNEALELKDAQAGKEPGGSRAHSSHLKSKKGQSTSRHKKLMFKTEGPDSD
# Sequence of human Peroxisome Proliferator-activated Receptor alpha (PPARa), PPARA (gene 5465) (Q07869 whole entry, looked up, the tested form may be a part): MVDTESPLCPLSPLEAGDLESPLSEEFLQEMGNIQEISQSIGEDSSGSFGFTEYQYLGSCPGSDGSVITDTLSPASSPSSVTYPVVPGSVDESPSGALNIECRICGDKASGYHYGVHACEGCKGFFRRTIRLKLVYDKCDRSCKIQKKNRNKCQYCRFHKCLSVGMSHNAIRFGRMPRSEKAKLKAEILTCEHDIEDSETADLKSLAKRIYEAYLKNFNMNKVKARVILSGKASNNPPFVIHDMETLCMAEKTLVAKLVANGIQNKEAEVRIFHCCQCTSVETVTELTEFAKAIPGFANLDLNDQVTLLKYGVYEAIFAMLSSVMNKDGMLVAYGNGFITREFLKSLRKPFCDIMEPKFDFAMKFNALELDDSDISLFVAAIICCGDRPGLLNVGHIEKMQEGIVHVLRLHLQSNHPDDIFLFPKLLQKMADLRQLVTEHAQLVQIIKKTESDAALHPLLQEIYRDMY
# Sequence of Oxysterols receptor LXR-beta (Homo sapiens) (P55055 whole entry, looked up, the tested form may be a part): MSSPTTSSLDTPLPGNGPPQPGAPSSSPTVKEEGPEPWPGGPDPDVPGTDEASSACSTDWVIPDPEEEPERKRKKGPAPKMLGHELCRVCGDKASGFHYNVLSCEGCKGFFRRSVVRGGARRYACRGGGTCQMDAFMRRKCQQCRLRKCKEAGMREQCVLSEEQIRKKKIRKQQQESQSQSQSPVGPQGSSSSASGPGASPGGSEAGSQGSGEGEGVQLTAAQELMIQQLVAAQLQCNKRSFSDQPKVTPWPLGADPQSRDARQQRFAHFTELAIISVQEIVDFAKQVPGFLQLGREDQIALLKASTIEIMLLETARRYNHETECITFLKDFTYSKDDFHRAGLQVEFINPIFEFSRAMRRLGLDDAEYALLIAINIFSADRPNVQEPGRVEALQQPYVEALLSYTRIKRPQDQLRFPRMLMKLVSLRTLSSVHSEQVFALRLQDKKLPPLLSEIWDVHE
smiles,measurement,setting,value
CCCCOC(=O)c1ccccc1C(=O)OCc1ccccc1,outcome,[1],inactive
same,outcome,[2],inactive
same,outcome,[3],inactive
same,outcome,[4],inactive
same,outcome,[5],inactive
same,outcome,[6],inactive
same,outcome,[7],inactive
same,outcome,[8],inactive
same,outcome,[9],inactive
same,outcome,[10],inactive
same,outcome,[11],inactive
same,outcome,[12],inactive
same,outcome,[13],inactive
same,outcome,[14],inactive
same,outcome,[15],inactive
same,outcome,[16],inactive
Cc1cccc(N)c1N,outcome,[1],inactive
same,outcome,[3],inactive
same,outcome,[4],inactive
same,outcome,[17],inactive
same,outcome,[5],inactive
same,outcome,[6],inactive
same,outcome,[7],inactive
same,outcome,[9],inactive
same,AC50,[10],167 µM (active)
same,outcome,[11],inactive
same,outcome,[13],inactive
same,outcome,[15],inactive
CN(C)c1ccc(C(=O)c2ccc(N(C)C)cc2)cc1,outcome,[1],inactive
same,outcome,[2],inactive
same,outcome,[4],inactive
same,outcome,[5],inactive
same,outcome,[6],inactive
same,outcome,[7],inactive
same,outcome,[8],inactive
same,outcome,[9],inactive
same,outcome,[18],inactive
same,outcome,[10],inactive
same,outcome,[11],inactive
same,AC50,[13],3.34 µM (active)
same,outcome,[19],inactive
same,outcome,[15],inactive
CC(C)(OOC(C)(C)c1ccccc1)c1ccccc1,outcome,[1],inactive
same,outcome,[20],inactive
same,outcome,[3],inactive
same,outcome,[17],inactive
same,outcome,[5],inactive
same,AC50,[6],63 µM (active)
same,AC50,[7],59.1 µM (active)
same,AC50,[8],77.6 µM (active)
same,outcome,[9],inactive
same,AC50,[18],29.1 µM (active)
same,AC50,[10],59.6 µM (active)
same,outcome,[11],inactive
same,AC50,[12],29 µM (active)
same,AC50,[13],33.7 µM (active)
same,outcome,[15],inactive
same,outcome,[16],inactive
CCCCCCCCOC(=O)c1ccc(C(=O)OCCCCCCCC)c(C(=O)OCCCCCCCC)c1,outcome,[1],inactive
same,outcome,[2],inactive
same,outcome,[17],inactive
same,outcome,[5],inactive
same,outcome,[6],inactive
same,outcome,[7],inactive
same,outcome,[9],inactive
same,outcome,[10],inactive
same,outcome,[11],inactive
same,outcome,[13],inactive
same,outcome,[19],inactive
same,outcome,[15],inactive
CC(C)(C)OOC(C)(C)CCC(C)(C)OOC(C)(C)C,outcome,[1],inactive
same,outcome,[3],inactive
same,outcome,[17],inactive
same,outcome,[5],inactive
same,outcome,[6],inactive
same,outcome,[7],inactive
same,outcome,[8],inactive
same,AC50,[18],75.2 µM (active)
same,outcome,[10],inactive
same,outcome,[11],inactive
same,outcome,[13],inactive
Cc1cc(N=Nc2ccccc2C)ccc1N,outcome,[1],inactive
same,outcome,[20],inactive
same,outcome,[2],inactive
same,outcome,[3],inactive
same,outcome,[4],inactive
same,outcome,[17],inactive
same,outcome,[5],inactive
same,outcome,[6],inactive
same,outcome,[7],inactive
same,outcome,[8],inactive
same,outcome,[9],inactive
same,AC50,[18],7.21 µM (active)
same,AC50,[10],20.4 µM (active)
same,outcome,[11],inactive
same,AC50,[13],10.4 µM (active)
same,outcome,[15],inactive
same,outcome,[16],inactive
O=Cc1ccco1,outcome,[1],inactive
same,outcome,[2],inactive
same,outcome,[17],inactive
same,outcome,[5],inactive
same,outcome,[6],inactive
same,outcome,[7],inactive
same,outcome,[8],inactive
same,outcome,[9],inactive
same,outcome,[10],inactive
same,outcome,[11],inactive
same,outcome,[12],inactive
same,outcome,[13],inactive
same,outcome,[14],inactive
same,outcome,[19],inactive
same,outcome,[15],inactive
same,outcome,[16],inactive
COc1cc(C=O)cc2c1[C@H](COC(N)=O)[C@]1(OC(C)=O)ON2C[C@H]2[C@@H]1N2C(C)=O,outcome,[1],inactive
same,outcome,[2],inactive
same,outcome,[3],inactive
same,outcome,[4],inactive
same,AC50,[5],2.77 µM (active)
same,outcome,[6],inactive
same,AC50,[7],52 µM (active)
same,AC50,[18],17 µM (active)
same,AC50,[10],0.179 µM (active)
same,AC50,[11],5.95 µM (active)
same,AC50,[12],6.64 µM (active)
same,AC50,[13],11.6 µM (active)
same,AC50,[19],6.01 µM (active)
same,outcome,[15],inactive
same,outcome,[16],inactive
